GLS inhibitor: qHTS for Inhibitors of Glutaminase (GLS); Glutaminase kidney isoform, mitochondrial (Homo sapiens), O94925; Potency, µM (doses to about 45.5 µM), actives largely listed as inhibitors; AID 624170, 2012; hit rate 0.21% among 410,000; GLS enzymatic activity, qHTS titration
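Glutamate formation by hKGA was monitored fluorometrically using coupled glutamate oxidase, HRP and Amplex Red. Substrate was added as 1 mM L-glutamine solution; incubation was 30 min at RT after an initial read.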
Pol beta inh: qHTS Assay for Inhibitors of DNA Polymerase Beta. P06746. Pol beta primer extension/strand displacement, fluorescence kinetic. Potency, µM (top dose mostly 114 µM), usual class: inhibitors. hit rate 1.3% among 340,000
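Kinetic readout of DNA synthesis with strand displacement by Pol beta. Compound and 10 nM enzyme sit 15 min at room temperature; 50 nM substrate starts the reaction, read immediately and at 10 min.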
POLK inh: qHTS for Inhibitors of Polymerase Kappa. hit rate 0.53% among 400,000. Potency, µM (titrated, usually from 107 µM), most hits filed as inhibitors. DNA polymerase kappa (Homo sapiens), Q9UBT6. purified Pol kappa, fluorescent DNA synthesis assay, 10 min
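Here, compound and 10 nM enzyme are combined for 15 min at room temperature; adding 50 nM substrate (final) starts DNA synthesis, tracked by fluorescence at 0 and 10 min against buffer-only wells.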
POLH inh: qHTS for Inhibitors of Polymerase Eta; recombinant Pol eta, fluorescent DNA replication assay; hit rate 1.2% among 390,000; DNA polymerase eta (Homo sapiens), Q9Y253; AID 588591, 2011; Potency, µM (doses to about 114 µM), most hits filed as inhibitors
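Pol eta at 10 nM preincubated with compounds 15 min at room temperature; reaction started with fluorescent substrate (50 nM final) and read kinetically at 0 and 10 min.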
KAT2A inh: qHTS Assay for Inhibitors of GCN5L2; Histone acetyltransferase KAT2A (Homo sapiens), Q92830; GCN5L2 HAT assay, ThioGlo1 CoA-SH fluorescence; Potency, µM (highest dose often 58.9 µM), most hits filed as inhibitors; hit rate 0.21% among 390,000
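Preincubate 20nM GCN5L2 with compound 15 min, RT → add 50uM ThioGlo1 + 75uM H3(1-25) + 70uM acetyl-CoA → read fluorescence 0 and 20 min. Primary qHTS; fluorescent artifacts likely.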
POLI inh: qHTS for Inhibitors of Polymerase Iota | hit rate 1% among 390,000 | Pol iota fluorescent replication assay, 10 min | DNA polymerase iota (Homo sapiens), Q9UNA4 | Potency, µM (top dose mostly 115 µM), actives largely listed as inhibitors
Target sequence (Q9UNA4 whole entry, looked up): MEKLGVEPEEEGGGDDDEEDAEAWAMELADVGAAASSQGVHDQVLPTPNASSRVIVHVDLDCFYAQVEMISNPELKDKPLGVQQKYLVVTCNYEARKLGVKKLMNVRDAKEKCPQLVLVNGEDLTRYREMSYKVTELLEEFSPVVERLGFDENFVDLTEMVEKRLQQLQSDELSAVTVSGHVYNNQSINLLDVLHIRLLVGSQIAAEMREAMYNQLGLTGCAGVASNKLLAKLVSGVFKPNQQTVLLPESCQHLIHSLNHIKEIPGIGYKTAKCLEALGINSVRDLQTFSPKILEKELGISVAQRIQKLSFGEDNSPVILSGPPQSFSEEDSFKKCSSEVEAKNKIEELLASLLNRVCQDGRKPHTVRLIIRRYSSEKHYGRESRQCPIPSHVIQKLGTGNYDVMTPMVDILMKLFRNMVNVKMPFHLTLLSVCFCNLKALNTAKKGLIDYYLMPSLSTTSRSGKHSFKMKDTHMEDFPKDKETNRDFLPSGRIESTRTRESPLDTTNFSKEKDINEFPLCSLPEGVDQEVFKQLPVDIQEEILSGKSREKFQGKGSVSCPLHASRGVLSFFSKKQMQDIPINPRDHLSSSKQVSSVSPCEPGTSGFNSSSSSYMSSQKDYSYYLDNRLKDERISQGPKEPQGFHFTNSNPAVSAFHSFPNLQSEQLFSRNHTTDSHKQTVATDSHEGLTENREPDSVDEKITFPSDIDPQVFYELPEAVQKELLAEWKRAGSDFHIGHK
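Fluorescent replication assay read twice, at 0 min and 10 min after adding 50 nM (final) substrate. Enzyme (10 nM) and compounds were first incubated 15 min at room temperature; enzyme-free buffer wells were negative controls.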
Numbers stand for hits; n = inactive; u = inconclusive; x = no result given; ! = not active in a repeat; [ ] = dose if it differs, or a comment. An excerpt weighted towards active compounds, which were near 2.4% of everything screened. Calls follow the shape of the dose curve; as a rule, active = well fitted inhibition curve with a large enough effect; inconclusive = small, poorly fitted or top-dose-only effect, or another doubt; inactive = no such curve, though single readings can be large or run the other way.

SMILES | GLS inhibitor | Pol beta inh | POLK inh | POLH inh | KAT2A inh | POLI inh
Cc1ccc2cc3c(N)c4c(C)ccc(C)c4nc3nc2c1 | n | 25.1µM | n | u | n | u
Cc1cc(C)c(NC(=O)Cn2cc(S(=O)(=O)Cc3ccccc3F)c3ccccc32)c(C)c1 | n | n | n | n | n | n
O=C(c1ccccc1)c1ccc2nc(N3CCN(C(=O)c4ccco4)CC3)c3nncn3c2c1 | n | n | n | n | n | 79.4µM
O=C(CCS(=O)(=O)c1ccc(Br)cc1)Nc1ccc(F)cc1F | n | n | n | n | n | n
C#CCOCCOCCOCCNc1nc(N2CCN(C(=O)CCCCCCCCCCNC(=O)[C@@H](CCSC)n3cc(CCO)nn3)CC2)nc(N2CCN(C(=O)CCCCCCCCCCNC(=O)[C@H](CCCN=C(N)N)n3cc(C[C@@H](C)CC)nn3)CC2)n1 | n | x | n | 79µM | n | u
COc1ccc(C(=O)C=Cc2ccc3c(c2)OCO3)cc1OC | n | x | x | n | x | x
CC(=O)N(C)C1=C(O)c2ccccc2C(=O)C1=O | n | n | n | n | n | 28µM
N#CC1=C2SCN(c3ccccc3)CN2C(=O)CC1c1ccccc1Cl (stereo not given) | n | n | n | n | 28µM | n
COc1ccc(N2CC(C(=O)NCc3ccco3)CC2=O)cc1 (stereo not given) | n | n | n | n | n | n
O=C(Nc1c(Cl)cc([N+](=O)[O-])cc1Cl)c1cc(Cl)cc(Cl)c1O | x | x | n | x | x | n
CCc1ccc(NS(=O)(=O)c2ccc3[nH]cc(C(=O)NCCCOC(C)C)c(=O)c3c2)cc1 | n | 40µM | u | u | n | u
O=C1C(Nc2ccc(O)cc2)=C/C(=N/S(=O)(=O)c2cccs2)c2ccccc21 | n | n | n | u | n | 6.31µM
COCCN(CCOC)Cc1c(O)ccc2c1O/C(=C\c1ccco1)C2=O | n | 10µM | u | u | n | u
O=C(/C=C/c1cccs1)Nc1nc(-c2ccccc2)cs1 | n | n | n | n | n | n
S=c1nc(C2CC2)[nH]c2ccccc12 | u | u | n | 25µM | n | u
COc1cc(C(c2c(C)[nH][nH]c2=O)c2c(C)[nH][nH]c2=O)cc(OC)c1OC | n | n | n | n | n | 8.91µM
Nc1c(C(=O)Nc2ccc(Br)cc2)sc2nc(-c3ccco3)ccc12 | n | n | n | n | n | n
COc1cccc(NS(=O)(=O)c2ccc3[nH]cc(C(=O)NCCc4ccc(C)cc4)c(=O)c3c2)c1 | n | u | n | u | n | u
NCCNCCNCCN | n | n | n | n | n | n
Cc1ccc(OCc2nn3c(-c4n[nH]c5c4CCC5)nnc3s2)cc1 | x | 14µM | x | x | n | x
COc1ccc(N(CC(=O)Nc2ccc(C)cc2)S(=O)(=O)c2c(C)noc2C)cc1 | n | n | n | n | n | n
CN(C)S(=O)(=O)c1cccc(NC(=S)Nc2cccc3cnccc23)c1 | n | n | n | n | n | 2.8µM
O=C(O)c1nc(NCc2ccccc2)ncc1Cl | n | n | n | n | n | n
CCc1ccc(CNc2ccc(O)cc2)cc1 | n | u | n | 25µM | n | 2.8µM
CN(Cc1cnc2nc(N)nc(N)c2n1)c1ccc(C(=O)N[C@@H](CCC(=O)O)C(=O)O)cc1 | n | 40µM | u | 32µM! | u | 32µM!
SMILES | GLS inhibitor | Pol beta inh | POLK inh | POLH inh | KAT2A inh | POLI inh
Cc1ccc(SCc2ccc(C(=O)NCc3ccncc3)cc2)cc1 | n | u | n | u | n | 28µM
N#CC1=C(N)SC(N)=C(C#N)C1c1ccoc1 | x | 7.1µM | x | x | u | x
CCc1nn(CC(=O)NCCC(C)C)c(=O)c2cc3occc3n12 | n | n | n | n | n | n
COc1cc(C2C(C#N)=C(N)Oc3n[nH]c(C)c32)ccc1OC(=O)c1ccccc1 (stereo not given) | n | n | n | n | n | n
CCOC(=O)c1c(C)oc2nc(C)nc(NCCCN3CCN(c4cccc(C)c4)C(C)C3)c12 (stereo not given) | n | n | u | n | n | 89µM
O=C1c2cccc(O)c2C(=O)c2c(O)cccc21 | n | n | n | x | u | x
O=c1cc(/C=C/c2ccc([N+](=O)[O-])cc2)c2ccccc2[nH]1 | x | x | n | x | x | n
CCCc1nn2c(N)c(/C=C3\C=Nc4ccccc43)c(=O)nc2s1 | n | n | n | n | n | n
COc1cccc(NS(=O)(=O)c2ccc3[nH]cc(C(=O)NCCc4ccccc4)c(=O)c3c2)c1 | n | u | n | n | n | 79µM
Cc1cccc(-n2c(C)cc(/C=C3/C(=N)N4C(c5ccccc5)=CSC4=NC3=O)c2C)c1 | n | n | n | n | n | n
COc1cc(/C=C2\C(=O)N(c3ccccc3)N=C2C)ccc1Oc1ccc([N+](=O)[O-])cc1[N+](=O)[O-] | n | n | n | u | n | 2µM
O=C(/C=C/c1ccccc1)c1ccc2ccccc2c1 | n | x | n | n | x | 22µM
O=[N+]([O-])c1ccc(Sc2cccc[n+]2[O-])c2nonc12 | 11.2µM | 20µM | 31.6µM | 4.47µM | 15.8µM | 3.55µM
Cc1ccc(-c2nnn(CC(=O)Nc3ccc(S(=O)(=O)N4CCC(C)CC4)cc3)n2)cc1 | n | 35µM | n | u | n | u
O=C(O[C@H]1CN2CCC1CC2)N1CCc2ccccc2[C@@H]1c1ccccc1 | n | x | n[19.4 µM] | x | n | x
Cc1ccccc1N=Nc1c(C)[nH]n(C(N)=S)c1=O | n | u | n | n | n | n
Cc1ccc2oc(NC3=NC4(CCCC4)C4=C(CCCC4=O)N3)nc2c1 | n | x | x | x | x | x
CCc1ccc(OCC(=O)NNC(=O)Cc2cccs2)cc1 | n | 20µM | n | u | n | n
Cc1cc(C(=O)N/N=C/c2ccc(-c3ccccc3Cl)o2)n[nH]1 | n | 10µM | u | u | n | n
Cc1cc(/C=C2/C(=N)N3C(=NC2=O)SN=C3S(C)(=O)=O)c(C)n1-c1ccccc1F | n | n | n | 79µM | 22µM | u
CCCCc1nc2ccccc2n2c(-c3ccc(OC)cc3)c3c(=O)n(C)c(=O)n(C)c3c12 | n | n | n | n | n | n
O=C(O)CN1C(=O)/C(=C\c2cc(Br)ccc2OCc2ccccc2Cl)SC1=S | n | 32µM | n | 40µM | u | u
CN(C)c1ccc(/C=C/c2cc(/C=C/c3ccc(N(C)C)cc3)c3ccccc3n2)cc1 | x | x | n | x | x | u
O=C(O)CCC/C=C\C[C@@H]1[C@@H](CC[C@@H](O)CCc2ccccc2)[C@H](O)C[C@@H]1O | x | x | n[12 µM] | x | n | x
O=C(COc1ccccc1C(=O)Nc1cccc([N+](=O)[O-])c1)Nc1ccc(Br)cc1 | x | x | n | x | x | n
